This note sets out measurements from PubChem BioAssay (NCATS).

Where “and” joins values, the source holds several entries; their conditions need not be identical. Equal values may be shown once. Unmarked numbers belong to inactive results. Records with an inconclusive call do not appear. Where a call stands in place of a potency, no number is given. Calls of active or inactive are those of the source. Unless noted, how the calls were made is not given here.

Assay [1] has as its system astro (control astrocytes). The experiment in a line: Drug repurposing screens with cells derived from glioblastoma tumor samples (AID 1345199; active means well fitted inhibition curve with a large enough effect; further: nearly all actives have a fitted effect of over 40% in size). Particulars: viability, ATP luminescence, 48 h; series mostly up to 45.9 µM. The method in brief: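 Primary testing used CD133+ neurospheres from four GBM patients, seven concentrations, 48 h exposure and ATP-based viability; confirmation added three slower-growing patient lines.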

The target of assay [2] is Nuclear receptor subfamily 1 group I member 2 (Rattus norvegicus) (UniProt Q9R1A7). Briefly: qHTS assay for small molecule activators of the rat pregnane X receptor (rPXR) signaling pathway (AID 651751). As to conditions: rPXR reporter cells, luciferase (One-Glo), 24 h.
Chain of Nuclear receptor subfamily 1 group I member 2 (Rattus norvegicus) (Q9R1A7 whole entry, looked up): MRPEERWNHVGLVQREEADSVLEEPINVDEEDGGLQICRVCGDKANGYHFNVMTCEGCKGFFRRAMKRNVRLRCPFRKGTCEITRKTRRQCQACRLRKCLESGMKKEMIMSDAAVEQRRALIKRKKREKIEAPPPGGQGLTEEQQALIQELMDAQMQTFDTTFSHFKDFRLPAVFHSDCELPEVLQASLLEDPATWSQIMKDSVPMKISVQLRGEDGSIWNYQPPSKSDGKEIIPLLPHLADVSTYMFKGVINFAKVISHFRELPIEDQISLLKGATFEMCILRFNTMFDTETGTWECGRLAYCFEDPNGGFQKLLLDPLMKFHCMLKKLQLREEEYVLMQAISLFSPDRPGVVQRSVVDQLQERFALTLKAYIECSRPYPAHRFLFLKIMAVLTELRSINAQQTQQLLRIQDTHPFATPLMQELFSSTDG
The nature of assay [3]: qHTS assay for small molecule activators of the human pregnane X receptor (PXR) signaling pathway (AID 720659). As to conditions: DPX-2 HepG2 CYP3A4-luciferase, 24 h; series mostly up to 92.3 µM. (In general: qHTS replaces the single test concentration by a dilution series.)

Take `COc1cc(OC)c(OC)cc1C=O`: in assay [1], the Potency entry is “inactive”. The max response in assay [2] was 5.78%. Further, the result in assay [3] was inactive.

Turning to `Clc1ccc2c(c1)C(c1ccccc1)=NCc1nncn1-2`, the Potency entry in assay [1] is “inactive”. Turning to `COP(=S)(OC)Oc1ccc(SC)c(C)c1`, the Potency entry in assay [1] was “inactive”. Besides, in assay [2], the max response is -3.65% and 2.94%. Further, in assay [3], the result was inactive. For `CN1C(=O)COc2c(C(=O)NC3CN4CCC3CC4)cc(Cl)cc21` (stereo not given), the Potency result in assay [1] was “inactive”. `O=C1Nc2ccc(Cl)cc2C(c2ccccc2Cl)=NC1O` (stereo not given): the Potency result in assay [1] is “inactive”.

With `CCCC(C)(COC(N)=O)COC(N)=O`, the max response in assay [2] was 3.06% and 3.91%. In the case of `CCN(CCO)CCn1c(Cc2ccccc2)nc2c1c(=O)n(C)c(=O)n2C`, the Potency entry in assay [1] was “inactive”. Take `CC(C)NC(C)C`: the Potency result in assay [1] is “inactive”. For the same molecule, the max response in assay [2] is 7.26%. For the same molecule, the molecule was called inactive in assay [3]. In the case of `COC(=O)C(c1ccccc1)C1CCCCN1` (stereo not given), the max response in assay [2] is 1.26% and 1.36%. The call in assay [3] was inactive.

Turning to `COc1ccc2c3c1O[C@H]1[C@H](O)CC[C@H]4[C@@H](C2)N(C)CC[C@@]341`, the Potency result in assay [1] is “inactive”. On to `CCC(C)(C)c1ccc(O)cc1`, for which the Potency result in assay [1] was “inactive”. In addition, the max response in assay [2] was 1.88% and -0.811%. `Nc1ccc([As](=O)(O)O)cc1`: the max response in assay [2] was 3.51%. The call in assay [3] was inactive. In the case of `COc1cccc([C@@]2(O)CCCC[C@@H]2CN(C)C)c1`, in assay [1], the Potency entry is “inactive”.

As for `CN1C(=O)CC(=O)N(c2ccccc2)c2cc(Cl)ccc21`, the Potency result in assay [1] is “inactive”. On the same count and under the same terms, next, `NC(=O)CS(=O)C(c1ccccc1)c1ccccc1` (stereo not given): “inactive”.

Turning to `C[C@]12CCC(=O)C=C1CC[C@@H]1[C@@H]2CC[C@]2(C)C(=O)CC[C@@H]12`, the max response in assay [2] was 5.29% and 4.66%. Turning to `CC(C)c1cccc(C(C)C)c1O`, in assay [1], the Potency result was “inactive”. The max response in assay [2] was -2.57%.

For the molecule `O=P1(N(CCCl)CCCl)NCCCO1` (stereo not given), in assay [1], the Potency result is “inactive”. For the same molecule, in assay [2], the max response was 6.19% and -0.989%. Also, in assay [3], the molecule was classed as inactive. Regarding `O=C1c2ccccc2C(=O)c2ccccc21`, the Potency result in assay [1] is “inactive”. In addition, the max response in assay [2] is 4.64%. On to `COP(=S)(OC)SCN1C(=O)c2ccccc2C1=O`, for which the Potency result in assay [1] is “inactive”. In addition, the max response in assay [2] was -5.41%. The result in assay [3] was inactive. With `Oc1ccc(Cl)cc1`, the max response in assay [2] was 5.25%. Also, in assay [3], the molecule was classed as inactive.

`O=C(O)/C=C\C(=O)O`: in assay [1], the Potency result was “inactive”. Take `Nc1nc(N)nc(NC2CC2)n1`: in assay [2], the max response was 2.97%. In addition, in assay [3], the call was inactive. On to `[N-]=[N+]=CC(=O)OC[C@H](N)C(=O)O`, for which, in assay [2], the max response was -5.51%. For the same molecule, the molecule was classed as inactive in assay [3].

`CCN[C@@H](C)Cc1ccccc1`: the Potency entry in assay [1] is “inactive”. Still for that read-out and setting: for `CNC(C)(C)Cc1ccccc1` the value was “inactive”. Still for that read-out and setting: next, `CCC1(CC)C(=O)C=CNC1=O`: “inactive”. On to `COP(=S)(OC)Oc1cc(Cl)c(Cl)cc1Cl`, for which the max response in assay [2] is 1.25%. Moreover, in assay [3], the result was inactive. Take `C[C@H](N)C(=O)c1ccccc1`: in assay [1], the Potency entry was “inactive”. The same measure, in the same setting: next, `C[C@@H](N)[C@@H](O)c1ccccc1`: “inactive”; `C[C@H]1[C@@H]2Cc3ccc(O)cc3[C@@]1(C)CCN2C`: “inactive”. `CCOC(=O)CC(SP(=S)(OC)OC)C(=O)OCC` (stereo not given): in assay [2], the max response is -0.753% and 0.726% and 3.47%. The molecule was called inactive in assay [3].

`Nc1ccccc1`: in assay [2], the max response was -4.01%. In addition, in assay [3], the result was inactive. `NCCc1ccc(O)cc1`: the Potency entry in assay [1] was “inactive”. Further, the max response in assay [2] was 0.0715%. For the same molecule, the result in assay [3] was inactive. Consider `O=C(O)CCCc1ccc(N(CCCl)CCCl)cc1`, for which, in assay [2], the max response is 4.32% and -0.624%. For the same molecule, in assay [3], the result was inactive. Consider `Nc1ccccc1C(=O)O`, for which the max response in assay [2] is -1.41%. Moreover, in assay [3], the molecule was called inactive. For `O=C1c2ccccc2C(=O)C1C(=O)C(c1ccccc1)c1ccccc1`, the call in assay [3] was inactive. In the case of `CN1C[C@H](C(=O)N[C@]2(C)O[C@@]3(O)[C@@H]4CCCN4C(=O)[C@H](Cc4ccccc4)N3C2=O)C=C2c3cccc4[nH]cc(c34)C[C@H]21`, the max response in assay [2] is 10% and -0.133%. Regarding `CCOP(=S)(OCC)Oc1ccc2c(C)c(Cl)c(=O)oc2c1`, the Potency result in assay [1] is “inactive”.

For `CC(NC(C)(C)C)C(=O)c1cccc(Cl)c1` (stereo not given), in assay [1], the Potency entry is “inactive”.
